Screening results deposited in PubChem by Center for Chemical Genomics, University of Michigan.
This is one part of a sample in which hits are shown more often than they occur.
Dicer processing – inhibitors of human Dicer processing of pre-microRNA; Q9UPY3; cat-ELCCA pre-miR-21 Dicer processing, chemiluminescence; stronger effect = higher value; z-score at 25 µM; 47,000 tested, 6% active; in the data active = z-score above about 3, passing the limit was not always enough;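 note: plate controls were vehicle for no effect and no enzyme for full effect; higher signal means more uncleaved substrate so more Dicer inhibition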
Active calls of the source: *.

SMILES	Dicer processing
CCOC(=O)CSc1nc(O)cc(=O)[nH]1	-3.2
CCCCN1C2=NCCN2c2ccccc21	-0.46
Nc1ccc(-c2nc3c(Cl)cccc3[nH]2)cc1	1.7
O=C(Nc1cccc(Cl)c1)N1CCc2ccccc2C1	6*
CN(Cc1ccccc1)S(=O)(=O)Cc1ccccc1	0.64
Cc1ccc(C2CC(C(F)(F)F)n3ncc(C(=O)NCc4cn(C)nc4C)c3N2)cc1 (stereo not given)	-0.66
CCOc1ccc2c(c1)C(=O)C(c1cc(=O)c3ccccc3[nH]1)C2=O (stereo not given)	6.1*
C=CCN1C(=O)C2(/C(=C(/O)c3ccc(F)cc3)C(=O)C(=O)N2CCCOC)c2ccccc21 (stereo not given)	-0.04
O=C(Oc1cccc2cccnc12)c1cccs1	2.2
COC(=O)c1c(C)oc2ccc(OC(=O)c3ccc(Br)cc3)cc12	1.6
CC(C)c1ccc(NC(=S)N=C(N)N)cc1	2.1
Nc1ccc2nc(CCC(=O)O)[nH]c2c1	-4.9
FC(F)(F)c1ccn(-c2ncnc3scc(-c4ccccc4)c23)n1	-0.78
Nc1nc(SCC(=O)NCCO)nc2sc3c(c12)CCCC3	1.3
CC(=O)Nc1ccc2nc(NC(C)=O)sc2c1	3.2*
COC(=O)C(O)(NC(=O)c1ccccc1)C(F)(F)F (stereo not given)	0.09
COc1cccc2c1OC(c1ccc(O)cc1)N1N=C(c3ccccc3O)CC21 (stereo not given)	4
O=C(O)c1ccc(N2Cc3ccccc3C2)cc1	-1.5
Cc1ccc(N2C(=O)C(c3ccccc3)C(N3CCOCC3)C2=O)cc1 (stereo not given)	3.1*
CN(C(=O)CCCN1C(=O)c2cccc3cccc(c23)C1=O)c1ccccc1	-0.03
Nc1nc2nc3c(c(-c4ccccc4)c2c(=O)[nH]1)C(=O)c1ccccc1-3	-0.08
NC(CCc1nc2ccccc2[nH]1)C(=O)O (stereo not given)	-0.22
C/C(=N\OC(=O)c1ccc(Cl)cc1)c1ccn(S(=O)(=O)c2ccc(Cl)cc2)c1	11*
Nc1nnc(-c2ccc(Cl)cc2)s1	8.7*
O=C(c1ccc(N2CCOCC2)nc1)N1CCOCC1	0.43
SMILES	Dicer processing
CC(C)(C)NC(=O)c1nn2c(c1Cl)NC(c1ccco1)CC2C(F)(F)F (stereo not given)	3.2*
C/C(CC1(CC(C)C)CCCCC1)=N\NC(N)=O	1.5
O=C(NCCO)C(=O)NCc1ccccn1	1.2
O=C(C1=C(O)C(=O)N(CCCn2ccnc2)C1c1cccnc1)c1cc2ccccc2o1 (stereo not given)	-0.82
COc1cc(C2C(C(=O)OC(C)C)=C(C)NC3=C2C(=O)CCC3)ccc1O (stereo not given)	-0.99
CC(C)(C)/C=N/NS(=O)(=O)c1ccc(Cl)s1	-2.3
CC(C)S(=O)(=O)c1csc(NC(=O)Nc2ccc(C(F)(F)F)cc2)c1	2.2
Cn1ncc2c(O/N=C(\N)c3cc(C(F)(F)F)cc(C(F)(F)F)c3)ncnc21	-0.36
O=C(Cn1c2ccccc2n2nc(-c3ccco3)nc12)c1ccc(Cl)cc1	-0.7
CC(C)c1nnc2c3c4c(sc3ncn12)CCCC4	0.39
CCOc1cc(C(Nc2cc(C)ccn2)c2ccc3cccnc3c2O)ccc1OC (stereo not given)	-0.73
COC(=O)C1=CC(C(=O)c2cccs2)=NN(c2ccccc2)C1C(=O)OC (stereo not given)	61
CCOC(=O)C1=C(C)NC2=C(C(=O)CC(C)(C)C2)C1c1ccc(OCC)cc1 (stereo not given)	-1.3
CCCCCCCNC(=O)Cn1cnc2c1c(=O)n(C)c(=O)n2C	4*
O=C(NC(CO)C(=O)O)c1ccccc1 (stereo not given)	2.1
COc1ccc(C2C(C(=O)c3cccs3)=C(O)C(=O)N2c2nncs2)cc1 (stereo not given)	-1.2
CCN(CC)c1ncnc2c1sc1nc3c(cc12)COC(C)(C)C3	2.4
CCCNC(=C(C(=O)Nc1cccc(Cl)c1)C(=O)Nc1cccc(Cl)c1)c1ccc(OC)cc1	0.31
Cc1nc(C)nc(N(CCS(=O)(=O)c2ccccc2)CCS(=O)(=O)c2ccccc2)n1	-1.4
O=C1CSC(=Nc2ccccc2F)N1c1ccccc1F	-0.25
O=C(O)C1c2ccccc2Oc2ccccc21	0.95
NC(=S)NNc1ccc(Cl)c(Cl)c1	2.3
CCCCc1c(C)nc2nc(C)[nH]n2c1=O	-0.69
CCOC(=O)C(=O)Nc1sc2c(c1C(=O)OCC)CC(C)(C)OC2	4.8*
CC1(C)CC(=O)C2=C(C1)Nc1ccc3ccccc3c1C2c1ccc2c(c1)OCO2 (stereo not given)	-0.4
SMILES	Dicer processing
COC(=O)c1cccc2cccc(I)c12	-1.2
CCOC(=O)c1c(O)c(O)c(C(=O)OCC)n1-c1ccc(OC)cc1	0.01
Cc1ccc(Cc2nc3ccccc3[nH]2)cc1	-0.64
COC(=O)c1sc(N2C(=O)C(=O)/C(=C(/O)c3ccc(Cl)cc3)C2c2ccc(OC)cc2)nc1C (stereo not given)	1.9
CCOC(=O)/C(C#N)=C/N=C(N/N=C(\C)c1ccc(Br)cc1)SC	0.1
CCOC(=O)CN1C(=O)C2CC=C(Cl)CC2C1=O (stereo not given)	3.1*
Cc1ccc2c(C)nc(Nc3ncc4c(n3)CC(c3ccco3)CC4=O)nc2c1 (stereo not given)	-0.25
COc1cc2c(cc1OC)C(/C=C1\SC(C(=O)c3cccs3)=NN1c1ccc(C)cc1)=NCC2	0.72
CCN(CC)C(=O)c1sc2nc3c(cc2c1N)CCCCC3	0.28
CC(C)S(=O)(=O)c1csc(C(=O)O)c1	-1.2
Cc1cc(Oc2ccc(=O)n(C)n2)nc(SCC(=O)Nc2ccc(Cl)cc2)n1	-0.59
O=C(Nc1cc(C(F)(F)F)cc(C(F)(F)F)c1)Nc1c(Br)cc(Br)cc1-c1nn[nH]n1	-2.3
Cc1cccc2c(=O)c(C(=O)O)c[nH]c12	0.73
CCOC(=O)c1c(N)oc2c(-c3ccc(CC)cc3)c3c(C(=O)OCC)c(N)oc3cc12	0.57
CCCCn1c2ccccc2c2ccccc21	0.42
O=C(C1Sc2nnc(-c3ccccc3)n2NC1c1ccccc1)N1CCCCC1 (stereo not given)	-0.56
COc1ccc(-c2nc3n(n2)C(=O)CC(c2cccc4ccccc24)S3)cc1 (stereo not given)	4.2*
O=C(NCc1cccs1)c1cnn2c1NC(c1ccc(Br)cc1)CC2C(F)(F)F (stereo not given)	5.7*
CCOC(=O)CCc1c(C)nc2c(-c3ccc(F)cc3)c(C)[nH]n2c1=O	0.13
O=C1CS/C(=N/N=C/c2ccn[nH]2)N1	-0.26
CSc1nnc2c(n1)OC(c1ccc(Br)cc1)Nc1ccccc1-2 (stereo not given)	5.4*
CO[C@H]1/C=C/O[C@@]2(C)Oc3c(C)c(O)c4c(O)c(c(/C=N/N5CCN(C6CCCC6)CC5)c(O)c4c3C2=O)NC(=O)/C(C)=C\C=C\[C@H](C)[C@H](O)[C@@H](C)[C@@H](O)[C@@H](C)[C@H](OC(C)=O)[C@@H]1C	-0.38
O=C1OC(Nc2ccccc2SCc2ccccc2Cl)c2ccccc21 (stereo not given)	3.3*
O=C(Nc1ccccc1)N(Cc1ccccc1)c1cccc2ccccc12	-2.8
O=c1o[nH]c(-c2ccccc2)c1N=Nc1cc(C(F)(F)F)cc(C(F)(F)F)c1	0.48
SMILES	Dicer processing
O=C(CSc1nc2cc(Cl)ccc2o1)c1ccc(F)cc1	-0.04
CN(C)/C=C/C(=O)c1ccc(C#Cc2ccccc2)cc1	1.4
CO/N=C1\CCCc2c(C(=O)N/N=C/c3ccc(Cl)cc3)sc(SC)c21	-0.84
O=C(Nc1ccc(Cl)cc1)/C(=C\c1cccs1)c1ccsc1	0.57
c1ccc(Nc2nc(Nc3ccccc3)nc(N3CCOCC3)n2)cc1	2.5
CCCCN1C(=O)C2(/C(=C(/O)c3ccc(C)cc3)C(=O)C(=O)N2CCCOC)c2ccccc21 (stereo not given)	5.1*
O=C(c1cc2n(n1)C(C(F)(F)F)CC(c1ccco1)N2)N1CCN(c2ccccn2)CC1 (stereo not given)	-0.69
CCCc1nc2ccccc2n1CC(O)COc1ccc(Cl)cc1 (stereo not given)	-1.3
Cc1cc(C)c(S(=O)(=O)Nc2cccc(-c3cn4ccccc4n3)c2)c(C)c1	3.7*
O=C1c2ccccc2C(=O)C1C(C[N+](=O)[O-])c1c(Cl)cccc1Cl (stereo not given)	-0.15
CCOc1ccc(C2C(C#N)=C3N=C(N)c4ccccc4N3C3=C2C(=O)CCC3)cc1 (stereo not given)	0.74
